Measurements as given in the supplement of paper PMC11732987, “Enantioselective OTUD7B fragment discovery through chemoproteomics screening and high-throughput optimisation” (Communications Chemistry, 2025).

Tests used:
Assay in all cases: log2 ratio of Biotin-Ahx-Ub-VS probe labelling (fragment/DMSO); higher = less target engagement (more negative = stronger competition), active = hit call of the paper (q ≤ 0.05, log2 ratio ≤ -1)
Conditions in all cases: compound concentration: 200 uM; treatment time: 3 h
USP34 = USP34 (UniProt Q70CQ2)
Procedure, shortened: (§1)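 Each value is an average log2 ratio of fragment to vehicle, tested by unpaired t-test. The underlying Spectronaut label-free quantities were global-median-normalised, and only proteins with ≥2 unique peptides were included. Triplicate HEK293T lysate samples (495 µg) were exposed to fragment at 200 µM or vehicle for 3 h, then to Biotin-Ahx-Ub-VS at 0.5 µM final for 1 h, before NeutrAvidin enrichment of labelled DUBs, LysC and trypsin digestion, and diaPASEF LC-MS/MS.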

USP36 = target: T1, USP36 (UniProt Q9P275)
T1 sequence (whole entry): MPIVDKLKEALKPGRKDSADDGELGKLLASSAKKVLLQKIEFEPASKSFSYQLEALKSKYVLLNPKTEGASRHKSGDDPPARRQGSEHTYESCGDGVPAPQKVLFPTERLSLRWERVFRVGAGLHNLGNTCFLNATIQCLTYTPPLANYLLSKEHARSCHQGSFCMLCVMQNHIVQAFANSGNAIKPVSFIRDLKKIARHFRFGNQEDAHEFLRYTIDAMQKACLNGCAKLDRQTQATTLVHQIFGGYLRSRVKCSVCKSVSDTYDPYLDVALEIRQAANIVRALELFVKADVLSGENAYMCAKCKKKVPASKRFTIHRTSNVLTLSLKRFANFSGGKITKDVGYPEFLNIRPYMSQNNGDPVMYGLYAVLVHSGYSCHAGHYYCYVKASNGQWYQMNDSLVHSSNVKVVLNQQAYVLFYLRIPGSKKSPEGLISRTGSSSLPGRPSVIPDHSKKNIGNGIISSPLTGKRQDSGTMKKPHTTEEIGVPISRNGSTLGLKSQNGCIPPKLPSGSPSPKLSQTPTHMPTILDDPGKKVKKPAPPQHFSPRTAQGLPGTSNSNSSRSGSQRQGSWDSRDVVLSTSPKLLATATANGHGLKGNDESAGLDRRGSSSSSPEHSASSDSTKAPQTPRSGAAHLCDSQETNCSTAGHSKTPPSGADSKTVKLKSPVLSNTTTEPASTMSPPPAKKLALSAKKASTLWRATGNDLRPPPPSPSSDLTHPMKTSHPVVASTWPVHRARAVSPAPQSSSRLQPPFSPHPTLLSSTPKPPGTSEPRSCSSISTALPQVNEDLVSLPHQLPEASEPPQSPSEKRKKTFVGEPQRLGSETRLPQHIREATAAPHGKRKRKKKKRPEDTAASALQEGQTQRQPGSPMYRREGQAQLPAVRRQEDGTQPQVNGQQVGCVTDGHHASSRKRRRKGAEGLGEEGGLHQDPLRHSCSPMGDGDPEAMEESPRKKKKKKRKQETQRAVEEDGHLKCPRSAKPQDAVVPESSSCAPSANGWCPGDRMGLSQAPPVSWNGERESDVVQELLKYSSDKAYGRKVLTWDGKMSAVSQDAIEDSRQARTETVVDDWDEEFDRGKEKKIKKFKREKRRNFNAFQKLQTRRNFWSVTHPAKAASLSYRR
Procedure, shortened: as §1

USP38 = target: T2, USP38 (UniProt Q8NB14)
T2 sequence (whole entry): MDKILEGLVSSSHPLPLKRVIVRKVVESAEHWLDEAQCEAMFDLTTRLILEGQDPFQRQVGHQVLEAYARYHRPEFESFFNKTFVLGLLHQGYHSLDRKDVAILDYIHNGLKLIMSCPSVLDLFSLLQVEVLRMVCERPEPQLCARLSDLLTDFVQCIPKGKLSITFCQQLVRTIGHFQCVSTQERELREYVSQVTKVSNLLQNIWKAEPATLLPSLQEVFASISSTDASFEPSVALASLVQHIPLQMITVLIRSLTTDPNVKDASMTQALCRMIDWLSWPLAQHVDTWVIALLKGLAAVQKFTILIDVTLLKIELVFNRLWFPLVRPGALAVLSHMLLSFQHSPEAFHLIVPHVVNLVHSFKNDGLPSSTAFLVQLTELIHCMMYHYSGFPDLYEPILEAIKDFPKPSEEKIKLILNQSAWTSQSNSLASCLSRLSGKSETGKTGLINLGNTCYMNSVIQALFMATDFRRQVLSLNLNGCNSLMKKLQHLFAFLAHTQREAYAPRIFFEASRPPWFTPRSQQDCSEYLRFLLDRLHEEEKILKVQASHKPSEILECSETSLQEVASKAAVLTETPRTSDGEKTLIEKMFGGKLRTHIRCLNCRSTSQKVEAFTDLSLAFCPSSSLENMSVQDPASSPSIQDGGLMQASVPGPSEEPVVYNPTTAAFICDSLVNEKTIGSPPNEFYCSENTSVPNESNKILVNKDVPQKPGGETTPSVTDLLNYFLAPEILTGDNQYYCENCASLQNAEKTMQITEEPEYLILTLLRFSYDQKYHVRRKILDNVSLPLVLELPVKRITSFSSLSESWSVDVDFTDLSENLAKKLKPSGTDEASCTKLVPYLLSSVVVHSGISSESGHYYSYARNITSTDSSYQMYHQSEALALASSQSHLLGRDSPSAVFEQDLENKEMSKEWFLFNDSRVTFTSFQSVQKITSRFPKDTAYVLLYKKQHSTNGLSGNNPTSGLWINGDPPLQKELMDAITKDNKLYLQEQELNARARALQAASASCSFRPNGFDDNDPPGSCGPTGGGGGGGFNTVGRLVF
Procedure, shortened: as §1

USP39 = target: T3, USP39 (UniProt Q53GS9)
T3 sequence (whole entry): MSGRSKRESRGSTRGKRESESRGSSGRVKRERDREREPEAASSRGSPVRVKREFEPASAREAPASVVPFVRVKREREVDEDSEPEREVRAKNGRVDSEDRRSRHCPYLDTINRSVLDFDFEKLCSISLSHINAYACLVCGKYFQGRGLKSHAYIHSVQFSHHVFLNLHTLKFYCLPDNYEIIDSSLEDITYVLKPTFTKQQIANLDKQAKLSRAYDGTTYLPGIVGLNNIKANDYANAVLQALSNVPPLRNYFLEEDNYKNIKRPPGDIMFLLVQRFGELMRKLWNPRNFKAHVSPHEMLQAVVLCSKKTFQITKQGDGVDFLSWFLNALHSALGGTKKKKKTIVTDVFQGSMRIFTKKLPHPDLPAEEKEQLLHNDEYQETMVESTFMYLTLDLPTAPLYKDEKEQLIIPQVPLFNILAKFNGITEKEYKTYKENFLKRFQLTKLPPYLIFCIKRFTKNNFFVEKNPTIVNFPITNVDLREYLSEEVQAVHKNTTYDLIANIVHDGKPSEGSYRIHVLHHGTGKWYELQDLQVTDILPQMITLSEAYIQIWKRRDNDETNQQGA
Procedure, shortened: as §1

USP4 = target: T4, USP4 (UniProt Q13107)
T4 sequence (whole entry): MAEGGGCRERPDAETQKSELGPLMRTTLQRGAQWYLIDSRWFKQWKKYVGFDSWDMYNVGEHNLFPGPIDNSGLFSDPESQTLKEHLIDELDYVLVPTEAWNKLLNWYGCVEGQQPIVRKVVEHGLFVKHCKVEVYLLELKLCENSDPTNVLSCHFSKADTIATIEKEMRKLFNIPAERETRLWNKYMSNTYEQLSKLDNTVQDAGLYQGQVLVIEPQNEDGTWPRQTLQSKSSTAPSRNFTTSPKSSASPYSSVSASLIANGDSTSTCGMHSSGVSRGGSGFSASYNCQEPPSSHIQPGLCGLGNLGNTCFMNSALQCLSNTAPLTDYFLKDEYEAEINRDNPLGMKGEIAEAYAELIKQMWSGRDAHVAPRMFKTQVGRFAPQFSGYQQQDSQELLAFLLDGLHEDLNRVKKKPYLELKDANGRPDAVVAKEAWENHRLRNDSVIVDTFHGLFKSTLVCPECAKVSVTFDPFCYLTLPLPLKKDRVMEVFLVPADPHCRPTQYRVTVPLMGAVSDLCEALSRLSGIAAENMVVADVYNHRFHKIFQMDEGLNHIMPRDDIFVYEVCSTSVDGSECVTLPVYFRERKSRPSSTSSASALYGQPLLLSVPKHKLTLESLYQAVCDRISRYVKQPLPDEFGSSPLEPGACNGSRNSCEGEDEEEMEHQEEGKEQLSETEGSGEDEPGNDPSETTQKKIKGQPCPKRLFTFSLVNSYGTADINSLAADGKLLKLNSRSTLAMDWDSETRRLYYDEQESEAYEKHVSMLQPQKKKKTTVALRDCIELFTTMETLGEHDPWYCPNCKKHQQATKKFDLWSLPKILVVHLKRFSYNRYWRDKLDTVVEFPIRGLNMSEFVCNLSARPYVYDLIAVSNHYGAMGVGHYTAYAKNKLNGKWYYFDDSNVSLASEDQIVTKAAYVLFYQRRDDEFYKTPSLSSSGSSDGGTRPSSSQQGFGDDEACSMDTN
Procedure, shortened: as §1

Measured: log2 ratio of Biotin-Ahx-Ub-VS probe labelling

Sequence of USP34 (Q70CQ2 whole entry, the tested form may be a part): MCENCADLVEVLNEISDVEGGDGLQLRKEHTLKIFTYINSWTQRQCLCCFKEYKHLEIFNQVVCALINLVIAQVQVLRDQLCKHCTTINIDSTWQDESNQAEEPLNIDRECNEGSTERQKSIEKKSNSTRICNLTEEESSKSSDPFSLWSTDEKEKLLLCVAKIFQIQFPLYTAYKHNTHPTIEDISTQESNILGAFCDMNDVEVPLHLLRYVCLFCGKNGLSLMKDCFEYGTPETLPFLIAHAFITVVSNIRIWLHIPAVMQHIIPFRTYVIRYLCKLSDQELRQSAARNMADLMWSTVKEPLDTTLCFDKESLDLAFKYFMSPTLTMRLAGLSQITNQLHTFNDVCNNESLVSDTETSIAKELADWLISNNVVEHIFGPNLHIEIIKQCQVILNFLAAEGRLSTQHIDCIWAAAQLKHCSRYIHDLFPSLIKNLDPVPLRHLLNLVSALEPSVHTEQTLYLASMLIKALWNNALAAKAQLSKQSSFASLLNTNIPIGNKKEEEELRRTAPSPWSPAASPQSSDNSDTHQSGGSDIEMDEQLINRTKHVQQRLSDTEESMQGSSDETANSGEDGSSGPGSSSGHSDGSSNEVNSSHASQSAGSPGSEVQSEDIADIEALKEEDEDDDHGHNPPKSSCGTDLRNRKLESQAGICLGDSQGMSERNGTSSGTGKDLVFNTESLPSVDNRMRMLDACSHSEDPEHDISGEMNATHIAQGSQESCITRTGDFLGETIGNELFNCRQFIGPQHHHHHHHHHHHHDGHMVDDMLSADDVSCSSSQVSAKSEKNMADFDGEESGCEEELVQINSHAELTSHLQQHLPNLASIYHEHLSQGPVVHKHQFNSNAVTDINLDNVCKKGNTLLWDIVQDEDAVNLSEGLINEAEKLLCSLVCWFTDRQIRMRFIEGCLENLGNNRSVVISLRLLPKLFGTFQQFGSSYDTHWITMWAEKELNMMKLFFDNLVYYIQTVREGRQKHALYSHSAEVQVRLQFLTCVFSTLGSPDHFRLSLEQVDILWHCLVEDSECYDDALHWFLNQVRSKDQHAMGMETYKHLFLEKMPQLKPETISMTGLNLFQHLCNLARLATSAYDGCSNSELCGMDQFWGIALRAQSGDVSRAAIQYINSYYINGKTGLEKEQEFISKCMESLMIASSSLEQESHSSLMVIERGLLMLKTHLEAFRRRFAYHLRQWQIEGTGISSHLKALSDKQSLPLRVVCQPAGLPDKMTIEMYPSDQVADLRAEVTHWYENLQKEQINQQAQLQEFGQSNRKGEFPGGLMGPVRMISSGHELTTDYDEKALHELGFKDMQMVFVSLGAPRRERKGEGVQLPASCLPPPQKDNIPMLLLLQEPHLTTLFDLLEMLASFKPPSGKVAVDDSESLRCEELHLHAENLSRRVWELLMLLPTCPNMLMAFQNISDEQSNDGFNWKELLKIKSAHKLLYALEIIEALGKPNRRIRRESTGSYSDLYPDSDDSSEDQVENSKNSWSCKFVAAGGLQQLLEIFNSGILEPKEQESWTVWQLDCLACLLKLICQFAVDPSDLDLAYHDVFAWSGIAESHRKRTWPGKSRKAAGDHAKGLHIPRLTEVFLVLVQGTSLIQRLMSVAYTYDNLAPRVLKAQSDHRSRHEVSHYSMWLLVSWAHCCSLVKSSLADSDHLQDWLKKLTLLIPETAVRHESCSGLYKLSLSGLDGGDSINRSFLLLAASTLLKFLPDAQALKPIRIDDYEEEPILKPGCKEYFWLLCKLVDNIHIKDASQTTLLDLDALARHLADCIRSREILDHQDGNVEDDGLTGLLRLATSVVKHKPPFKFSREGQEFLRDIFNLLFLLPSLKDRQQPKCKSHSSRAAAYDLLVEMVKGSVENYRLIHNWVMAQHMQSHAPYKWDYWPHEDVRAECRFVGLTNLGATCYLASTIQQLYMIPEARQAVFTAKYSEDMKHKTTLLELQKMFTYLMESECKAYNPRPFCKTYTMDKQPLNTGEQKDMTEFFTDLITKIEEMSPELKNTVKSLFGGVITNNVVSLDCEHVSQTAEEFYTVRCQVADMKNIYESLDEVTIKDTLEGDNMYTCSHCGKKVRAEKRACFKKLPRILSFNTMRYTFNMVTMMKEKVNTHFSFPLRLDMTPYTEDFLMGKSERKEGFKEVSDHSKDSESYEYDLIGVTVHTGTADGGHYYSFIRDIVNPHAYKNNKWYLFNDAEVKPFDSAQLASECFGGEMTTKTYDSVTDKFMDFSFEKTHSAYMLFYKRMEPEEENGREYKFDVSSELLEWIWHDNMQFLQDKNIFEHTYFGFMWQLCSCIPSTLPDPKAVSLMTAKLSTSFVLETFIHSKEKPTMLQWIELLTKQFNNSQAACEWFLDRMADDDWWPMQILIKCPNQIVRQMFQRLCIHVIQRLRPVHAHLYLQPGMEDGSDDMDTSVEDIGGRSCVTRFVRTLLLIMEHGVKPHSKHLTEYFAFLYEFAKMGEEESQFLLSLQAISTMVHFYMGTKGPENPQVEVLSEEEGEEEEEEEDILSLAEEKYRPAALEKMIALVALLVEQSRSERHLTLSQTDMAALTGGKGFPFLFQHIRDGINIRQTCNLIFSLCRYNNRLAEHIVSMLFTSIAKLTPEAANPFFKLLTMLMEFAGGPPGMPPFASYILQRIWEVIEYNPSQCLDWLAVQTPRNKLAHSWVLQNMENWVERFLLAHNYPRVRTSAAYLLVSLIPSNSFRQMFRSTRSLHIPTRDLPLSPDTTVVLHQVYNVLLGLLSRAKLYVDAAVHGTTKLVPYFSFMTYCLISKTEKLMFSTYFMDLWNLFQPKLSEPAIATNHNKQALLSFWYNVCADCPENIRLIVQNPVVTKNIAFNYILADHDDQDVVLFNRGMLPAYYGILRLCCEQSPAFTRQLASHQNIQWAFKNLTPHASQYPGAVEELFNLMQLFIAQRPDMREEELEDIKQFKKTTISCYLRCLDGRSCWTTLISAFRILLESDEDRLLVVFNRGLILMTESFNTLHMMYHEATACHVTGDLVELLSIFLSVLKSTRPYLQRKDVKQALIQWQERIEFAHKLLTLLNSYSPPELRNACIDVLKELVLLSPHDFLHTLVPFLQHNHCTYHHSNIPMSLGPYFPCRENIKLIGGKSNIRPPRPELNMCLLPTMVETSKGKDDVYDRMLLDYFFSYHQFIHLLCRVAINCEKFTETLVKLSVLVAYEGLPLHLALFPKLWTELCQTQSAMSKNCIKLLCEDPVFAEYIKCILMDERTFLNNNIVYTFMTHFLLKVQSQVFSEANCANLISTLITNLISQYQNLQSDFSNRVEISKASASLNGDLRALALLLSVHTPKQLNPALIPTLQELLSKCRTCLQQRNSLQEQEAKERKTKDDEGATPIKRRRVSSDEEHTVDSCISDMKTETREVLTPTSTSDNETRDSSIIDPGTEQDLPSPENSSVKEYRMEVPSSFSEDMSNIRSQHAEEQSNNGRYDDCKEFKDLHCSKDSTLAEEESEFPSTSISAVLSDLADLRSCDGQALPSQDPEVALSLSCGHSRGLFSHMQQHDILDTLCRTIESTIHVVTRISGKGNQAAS

COc1cc(Cl)c(C)cc1NC(=O)CCl
inactive: USP34 -0.327 | USP36 -0.122 | USP38 -0.241 | USP39 -0.366 | USP4 -0.423
